We go through 13 molecules from paper PMC12864922, “TDP-43 directly inhibits mRNA accumulation in neurites through modulation of mRNA stability”.

Sequences and labels used below:
B1: ENSMUSG00000028439.73|Fam219a|190:194 (ssRNA)
RNA: GGGAGUUCUACAGUCCGACGAUCGCUUCGAUAUCCGCAUGCUAGUAAGCGUUGGGUGAAGGGAUCACAGGGCCGGAAGGUUGGCCCCAGCCAGUGAAGCCAUGAAUCCCCCCCAAGCCCGGCUUGGAAAGGAAGGAAAGGGGUUUUGAGAAGAAAAGGAUCCAAGCAAUGGGGGCAGUUCUCACACCUCAGAGCCCCUCUCCCCAAACCCUGUGCCAGCCCAUAUACCUAUUACACAUUUCCCCUCAUCUCCAGAUGGGAAGCCUGGCAGCGCUGUCCAAAGGGAUACUGUCUCUCCAUUAGACUCUUGCGGUCGCACUAGUGUGGAAUUCUCGGGUGUCAAGG
B2: ENSMUSG00000028439.185|Fam219a|1:16;18:35;45:52 (ssRNA)
RNA: GGGAGUUCUACAGUCCGACGAUCGCUUCGAUAUCCGCAUGCUAACACACAUACACACACCCACACACACACACACACAUGUACCCGACACACACAUGAGCCUAUCUGUCCAGGGAACCAGAUUGGUGUCCGAGAUGAGGAAAUGGCUGUGGCCUGGGAAAUCAGUGAGAGGCCGCUUGGGAAUGAGAAUGCAGUGGACUGAAAGCACAGCCUGGCCAUCUGGAACCUGGGUUCUGGUCCCAGCCUCGGCAUUCUCCCUGAGCUCCUAAGCAAUUCCCAGGCUUCUCUAGGGCUUCAGUUCUCACUCUUGCGGUCGCACUAGUGUGGAAUUCUCGGGUGUCAAGG
B3: ENSMUSG00000028439.187|Fam219a|6:23;33:40 (ssRNA)
RNA: GGGAGUUCUACAGUCCGACGAUCGCUUCGAUAUCCGCAUGCUAUGUGCCACACACACACACACACAUGUACCCGACACACACAUGAGCCUAUCUGUCCAGGGAACCAGAUUGGUGUCCGAGAUGAGGAAAUGGCUGUGGCCUGGGAAAUCAGUGAGAGGCCGCUUGGGAAUGAGAAUGCAGUGGACUGAAAGCACAGCCUGGCCAUCUGGAACCUGGGUUCUGGUCCCAGCCUCGGCAUUCUCCCUGAGCUCCUAAGCAAUUCCCAGGCUUCUCUAGGGCUUCAGUUCUCACAACUGGAAAAUCUCUUGCGGUCGCACUAGUGUGGAAUUCUCGGGUGUCAAGG
B4: ENSMUSG00000028439.189|Fam219a (ssRNA)
RNA: GGGAGUUCUACAGUCCGACGAUCGCUUCGAUAUCCGCAUGCUAUGUGUGUGUGUUGUACCCGAGUGUGUGUUGAGCCUAUCUGUCCAGGGAACCAGAUUGGUGUCCGAGAUGAGGAAAUGGCUGUGGCCUGGGAAAUCAGUGAGAGGCCGCUUGGGAAUGAGAAUGCAGUGGACUGAAAGCACAGCCUGGCCAUCUGGAACCUGGGUUCUGGUCCCAGCCUCGGCAUUCUCCCUGAGCUCCUAAGCAAUUCCCAGGCUUCUCUAGGGCUUCAGUUCUCACAACUGGAAAAUAAAGAGUAGCUGCUCUUGCGGUCGCACUAGUGUGGAAUUCUCGGGUGUCAAGG
B5: ENSMUSG00000028439.188|Fam219a (ssRNA)
RNA: GGGAGUUCUACAGUCCGACGAUCGCUUCGAUAUCCGCAUGCUAUGUGUGUGUGUGUGUGUUGUACCCGAGUGUGUGUUGAGCCUAUCUGUCCAGGGAACCAGAUUGGUGUCCGAGAUGAGGAAAUGGCUGUGGCCUGGGAAAUCAGUGAGAGGCCGCUUGGGAAUGAGAAUGCAGUGGACUGAAAGCACAGCCUGGCCAUCUGGAACCUGGGUUCUGGUCCCAGCCUCGGCAUUCUCCCUGAGCUCCUAAGCAAUUCCCAGGCUUCUCUAGGGCUUCAGUUCUCACAACUGGAAAAUAAAGAGCUCUUGCGGUCGCACUAGUGUGGAAUUCUCGGGUGUCAAGG
B6: ENSMUSG00000028439.186|Fam219a (ssRNA)
RNA: GGGAGUUCUACAGUCCGACGAUCGCUUCGAUAUCCGCAUGCUAUAUGUGUGUGCGUGUGUGUGUGUGUGUGUUGUACCCGAGUGUGUGUUGAGCCUAUCUGUCCAGGGAACCAGAUUGGUGUCCGAGAUGAGGAAAUGGCUGUGGCCUGGGAAAUCAGUGAGAGGCCGCUUGGGAAUGAGAAUGCAGUGGACUGAAAGCACAGCCUGGCCAUCUGGAACCUGGGUUCUGGUCCCAGCCUCGGCAUUCUCCCUGAGCUCCUAAGCAAUUCCCAGGCUUCUCUAGGGCUUCAGUUCUCACAACUGCUCUUGCGGUCGCACUAGUGUGGAAUUCUCGGGUGUCAAGG
B7: ENSMUSG00000028439.187|Fam219a (ssRNA)
RNA: GGGAGUUCUACAGUCCGACGAUCGCUUCGAUAUCCGCAUGCUAUGUGCGUGUGUGUGUGUGUGUGUUGUACCCGAGUGUGUGUUGAGCCUAUCUGUCCAGGGAACCAGAUUGGUGUCCGAGAUGAGGAAAUGGCUGUGGCCUGGGAAAUCAGUGAGAGGCCGCUUGGGAAUGAGAAUGCAGUGGACUGAAAGCACAGCCUGGCCAUCUGGAACCUGGGUUCUGGUCCCAGCCUCGGCAUUCUCCCUGAGCUCCUAAGCAAUUCCCAGGCUUCUCUAGGGCUUCAGUUCUCACAACUGGAAAAUCUCUUGCGGUCGCACUAGUGUGGAAUUCUCGGGUGUCAAGG
B8: ENSMUSG00000028439.185|Fam219a (ssRNA)
RNA: GGGAGUUCUACAGUCCGACGAUCGCUUCGAUAUCCGCAUGCUAUGUGUGUAUGUGUGUGCGUGUGUGUGUGUGUGUGUUGUACCCGAGUGUGUGUUGAGCCUAUCUGUCCAGGGAACCAGAUUGGUGUCCGAGAUGAGGAAAUGGCUGUGGCCUGGGAAAUCAGUGAGAGGCCGCUUGGGAAUGAGAAUGCAGUGGACUGAAAGCACAGCCUGGCCAUCUGGAACCUGGGUUCUGGUCCCAGCCUCGGCAUUCUCCCUGAGCUCCUAAGCAAUUCCCAGGCUUCUCUAGGGCUUCAGUUCUCACUCUUGCGGUCGCACUAGUGUGGAAUUCUCGGGUGUCAAGG
B9: ENSMUSG00000061578.500|Ksr2|29:34;201:207 (ssRNA)
RNA: GGGAGUUCUACAGUCCGACGAUCGCUUCGAUAUCCGCAUGCUACUCUGCCUCCCAAGUGCUGGGAUUAAAGCACACAACCACCAUUGCAAUCUUGAACUCUUGACCAAUAGAAAUCCUAGACUAGUGUUGCUAGGCAACUGACUGUAUUCAGGACACCCAGGGUGGGAGGUGGAUGGAGCUCUUGCCUAACACACACCAAGCCCCAAGUUCCAUCCCCAGUCCCACACAAACCAGAUAUGAUGCACACACCCUAUGUCCCCCACACACGAGAGAGCUGGAGGCAGGAGGAUCAGAAGUUCAGGCUCUUGCGGUCGCACUAGUGUGGAAUUCUCGGGUGUCAAGG
B10: ENSMUSG00000061578.501|Ksr2|23:28;195:201 (ssRNA)
RNA: GGGAGUUCUACAGUCCGACGAUCGCUUCGAUAUCCGCAUGCUACUCCCAAGUGCUGGGAUUAAAGCACACAACCACCAUUGCAAUCUUGAACUCUUGACCAAUAGAAAUCCUAGACUAGUGUUGCUAGGCAACUGACUGUAUUCAGGACACCCAGGGUGGGAGGUGGAUGGAGCUCUUGCCUAACACACACCAAGCCCCAAGUUCCAUCCCCAGUCCCACACAAACCAGAUAUGAUGCACACACCCUAUGUCCCCCACACACGAGAGAGCUGGAGGCAGGAGGAUCAGAAGUUCAGGGCCAUCCUCUUGCGGUCGCACUAGUGUGGAAUUCUCGGGUGUCAAGG
B11: ENSMUSG00000028439.184|Fam219a|6:22;24:41;51:58 (ssRNA)
RNA: GGGAGUUCUACAGUCCGACGAUCGCUUCGAUAUCCGCAUGCUAUGUGCCACACACAUACACACACCCACACACACACACACACAUGUACCCGACACACACAUGAGCCUAUCUGUCCAGGGAACCAGAUUGGUGUCCGAGAUGAGGAAAUGGCUGUGGCCUGGGAAAUCAGUGAGAGGCCGCUUGGGAAUGAGAAUGCAGUGGACUGAAAGCACAGCCUGGCCAUCUGGAACCUGGGUUCUGGUCCCAGCCUCGGCAUUCUCCCUGAGCUCCUAAGCAAUUCCCAGGCUUCUCUAGGGCUUCAGCUCUUGCGGUCGCACUAGUGUGGAAUUCUCGGGUGUCAAGG
B12: ENSMUSG00000028439.184|Fam219a (ssRNA)
RNA: GGGAGUUCUACAGUCCGACGAUCGCUUCGAUAUCCGCAUGCUAUGUGCGUGUGUGUAUGUGUGUGCGUGUGUGUGUGUGUGUGUUGUACCCGAGUGUGUGUUGAGCCUAUCUGUCCAGGGAACCAGAUUGGUGUCCGAGAUGAGGAAAUGGCUGUGGCCUGGGAAAUCAGUGAGAGGCCGCUUGGGAAUGAGAAUGCAGUGGACUGAAAGCACAGCCUGGCCAUCUGGAACCUGGGUUCUGGUCCCAGCCUCGGCAUUCUCCCUGAGCUCCUAAGCAAUUCCCAGGCUUCUCUAGGGCUUCAGCUCUUGCGGUCGCACUAGUGUGGAAUUCUCGGGUGUCAAGG
B13: ENSMUSG00000061578.502|Ksr2|17:22;189:195 (ssRNA)
RNA: GGGAGUUCUACAGUCCGACGAUCGCUUCGAUAUCCGCAUGCUAAGUGCUGGGAUUAAAGCACACAACCACCAUUGCAAUCUUGAACUCUUGACCAAUAGAAAUCCUAGACUAGUGUUGCUAGGCAACUGACUGUAUUCAGGACACCCAGGGUGGGAGGUGGAUGGAGCUCUUGCCUAACACACACCAAGCCCCAAGUUCCAUCCCCAGUCCCACACAAACCAGAUAUGAUGCACACACCCUAUGUCCCCCACACACGAGAGAGCUGGAGGCAGGAGGAUCAGAAGUUCAGGGCCAUCCUUAAUCUCUUGCGGUCGCACUAGUGUGGAAUUCUCGGGUGUCAAGG

Over roughly 9,900 sequences, “r (bound/input frequency ratio)” has its median near 0.7; the highest 2% begin near 6.5. The full list was thinned out, with the highest values kept by preference.

Chain of TDP-43 (Q13148 whole entry): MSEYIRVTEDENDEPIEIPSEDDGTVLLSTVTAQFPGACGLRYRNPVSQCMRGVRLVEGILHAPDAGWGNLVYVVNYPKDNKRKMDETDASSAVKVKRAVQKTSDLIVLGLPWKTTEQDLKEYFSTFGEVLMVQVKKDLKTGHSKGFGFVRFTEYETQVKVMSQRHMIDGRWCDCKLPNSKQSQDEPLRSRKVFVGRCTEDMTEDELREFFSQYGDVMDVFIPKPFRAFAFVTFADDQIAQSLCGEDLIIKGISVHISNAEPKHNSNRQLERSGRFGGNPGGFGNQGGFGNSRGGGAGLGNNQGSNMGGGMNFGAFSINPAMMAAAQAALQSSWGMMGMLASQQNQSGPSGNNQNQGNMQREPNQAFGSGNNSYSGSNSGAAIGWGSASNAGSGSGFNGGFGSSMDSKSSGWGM

For this assay, the target named is TDP-43 (Homo sapiens, UniProt Q13148 1-414). As to the kind of experiment: RNA Bind-n-Seq with designed 260-mer pool; 25 mM Tris-HCl, 150 mM KCl, 3 mM MgCl2, BSA (printed 500 mg/mL), 20 units/mL SUPERase IN; pH not stated; 500 nM RNA pool, 1 h, 4 C; TDP-43 5, 50, 500 nM; high values mean tight binding. Conditions: protein: recombinant; tags: SBP (GST cleaved off with PreScission; pGEX-GST-SBP). Put shortly:
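Duplicate measurements used two independent batches of recombinant SBP-tagged TDP-43, which was captured on streptavidin beads at 5, 50 or 500 nM. The beads were incubated with 500 nM of an in vitro-transcribed 260-nt 3′ UTR oligo pool for 1 h at 4 °C in 25 mM Tris-HCl, 150 mM KCl, 3 mM MgCl2, BSA and SUPERase IN. After washing, biotin elution, reverse transcription, PCR amplification and sequencing, binding was expressed as R: each oligo's normalized read abundance in the bound sample over its abundance in input.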
Take B1: the binding signal is 0.449 R (bound/input frequency ratio).

Consider B2, for which the binding signal is 2.5 R (bound/input frequency ratio).

In the case of B3, the binding signal was 1.44 R (bound/input frequency ratio).

Take B4: the binding signal is 1.86 R (bound/input frequency ratio).

Take B5: the binding signal is 4.17 R (bound/input frequency ratio).

In the case of B6, the binding signal is 6.13 R (bound/input frequency ratio).

As to B7, the binding signal was 6.68 R (bound/input frequency ratio).

B8: the binding signal was 7.73 R (bound/input frequency ratio).

As to B9, the binding signal was 3.25 R (bound/input frequency ratio).

Take B10: the binding signal was 6.59 R (bound/input frequency ratio).

Turning to B11, the binding signal was 2.43 R (bound/input frequency ratio).

For B12, the binding signal is 7.33 R (bound/input frequency ratio).

On to B13, for which the binding signal is 3.46 R (bound/input frequency ratio).
